# In PubChem BioAssay:
# Calls of active or inactive are those of the source.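 Rule for the calls, unless noted: active = calcium signal rise above buffer-control mean plus 5 SD in both duplicates, and also a hit in the primary screen; inactive = the rest.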
# Target: Short transient receptor potential channel 6 (Mus musculus) (UniProt Q61143)
# Assay: positive modulators of mouse TRPC6 channel – HEK293 cells, membrane potential dye, duplicate, selectivity assay for TRPC4 potentiator project, confirmation (AID 434952;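 active = compound raising the membrane signal above positive-control mean plus 3 SD in both repeats, and a primary screen hit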)
# Details: HEK293 TRPC6, membrane potential dye fluorescence, at 10 µM, maximal acetylcholine added after compound
# Chain of Short transient receptor potential channel 6 (Mus musculus) (Q61143 whole entry, looked up): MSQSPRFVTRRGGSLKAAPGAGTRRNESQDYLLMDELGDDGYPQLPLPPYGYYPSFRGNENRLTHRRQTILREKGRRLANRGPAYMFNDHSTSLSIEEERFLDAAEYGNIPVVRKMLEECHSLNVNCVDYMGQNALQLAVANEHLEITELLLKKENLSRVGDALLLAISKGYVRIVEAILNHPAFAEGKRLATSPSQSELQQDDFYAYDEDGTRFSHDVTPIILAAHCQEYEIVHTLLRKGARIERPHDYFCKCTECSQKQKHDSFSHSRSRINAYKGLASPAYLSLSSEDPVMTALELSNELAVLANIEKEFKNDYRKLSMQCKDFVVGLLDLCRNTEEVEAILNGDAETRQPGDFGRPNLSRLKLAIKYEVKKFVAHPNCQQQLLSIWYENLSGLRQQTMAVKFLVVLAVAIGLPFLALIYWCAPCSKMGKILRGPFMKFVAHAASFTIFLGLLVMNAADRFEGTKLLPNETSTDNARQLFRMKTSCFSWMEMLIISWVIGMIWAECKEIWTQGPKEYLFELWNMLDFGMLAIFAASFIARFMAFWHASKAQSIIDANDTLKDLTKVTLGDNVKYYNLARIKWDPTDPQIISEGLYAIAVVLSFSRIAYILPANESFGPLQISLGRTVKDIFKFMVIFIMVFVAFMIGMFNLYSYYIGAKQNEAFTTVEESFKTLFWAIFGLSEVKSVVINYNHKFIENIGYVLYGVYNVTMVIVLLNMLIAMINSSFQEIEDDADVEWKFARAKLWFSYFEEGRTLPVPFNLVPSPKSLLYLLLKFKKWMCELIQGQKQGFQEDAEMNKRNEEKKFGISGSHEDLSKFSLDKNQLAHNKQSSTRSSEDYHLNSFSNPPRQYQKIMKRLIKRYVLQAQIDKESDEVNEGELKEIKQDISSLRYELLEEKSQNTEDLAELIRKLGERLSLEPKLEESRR
row,SMILES,outcome
1,CCCNc1nc2ccccc2n2c(C)nnc12,inactive
2,CC(C)NS(=O)(=O)c1ccc(NC(=O)C(C)Oc2ccc(C(=O)c3ccccc3)cc2)cc1 (stereo unspecified),inactive
3,O=C1C=CC(=O)N1CCNc1ncc(C(F)(F)F)cc1Cl,inactive
4,CCN1CCN(c2ccc(S(=O)(=O)N3CCCCC3)cc2NC(=O)c2cccc(F)c2)CC1,inactive
5,CCn1c2ccc(F)cc2c2nnc(NN)nc21,inactive
6,CCCN1Cc2cccc(C(=O)N3CCN(c4cc(Cl)ccc4C)CC3)c2C1=O,inactive
7,Cc1ccc2c(c1)C1CN(C)CCC1N2C(=S)NC(=O)c1ccc(Br)cc1 (stereo unspecified),inactive
8,CCCCN(CC)CCCNC(=O)c1cc2cc3ccc(C)cc3nc2o1,inactive
9,COc1cc(NC(=O)CSc2ncnc3sc4c(c23)CCC(C)C4)c(C(=O)O)cc1OC (stereo unspecified),inactive
10,CN(CCCNC(=O)CCCOc1cc(=O)n(C)c2ccccc12)Cc1ccccc1,inactive
11,O=S(=O)(NCC1NCCc2ccccc21)c1ccccc1 (stereo unspecified),inactive
12,Cc1cc(C)c2c(=O)n(CC(=O)Nc3cccc(Cl)c3C)sc2n1,inactive
13,O=C(Nc1ccnn1C1CCN(Cc2cc3ccccc3[nH]2)CC1)C1CCOC1 (stereo unspecified),inactive
14,CC(Oc1ccc(Cl)cc1Cl)C(=O)N(C)c1ccccc1 (stereo unspecified),inactive
15,O=C(C1=C[C@H](c2ccc(C(F)(F)F)cc2)C[C@H](OCCCCO)O1)N1CCOCC1,inactive
16,O=C(O)CCCN1C(=O)/C(=C\c2ccc(-c3nc4ccccc4s3)o2)SC1=S,inactive
17,O=c1c2ccccc2nc(COc2ccccc2)n1/N=C/c1cc([N+](=O)[O-])ccc1O,inactive
18,O=C(CCN1CCN(Cc2ccccc2)CC1)Nc1cccc(Br)c1,inactive
19,O=C(NC1CCCC1)c1cc2ccccc2o1,inactive
20,Cc1cc(/C=N/NC(=O)c2cccc([N+](=O)[O-])c2)c(C)n1-c1ccc(Cl)cc1Cl,inactive
21,CCN(CC)c1ncnc2sc3c(c12)CCC3,inactive
22,CC(=O)c1nn(-c2cccc(Br)c2)cc1C(=O)c1cccc2ccccc12,inactive

# Target: Short transient receptor potential channel 4 (Mus musculus) (UniProt Q9QUQ5)
# Assay: calcium flux activators in TRPC4/5HT1a cells, counter-screen for TRPC4 activator project, cell-based, second counter screen, HEK293 TRPC4/5HT1a, Fluo-4 (AID 434977)
# Details: Fluo-4 calcium flux, at 10 µM
row,SMILES,outcome
1,CCCc1nc2oc3c(NCCCN(C)C)ncnc3c2c2c1CCCC2,inactive
2,O=C(/C=C/c1ccc(Cl)cc1)N(Cc1ccccc1)C1CCS(=O)(=O)C1 (stereo unspecified),inactive
3,COc1ccc(NS(=O)(=O)c2ccc3ccccc3c2)c2ncccc12,inactive
4,CN(C)S(=O)(=O)N1CCC(CCCC2CCN(S(=O)(=O)N(C)C)CC2)CC1,inactive
5,COc1cc(C2(c3ccc(O)c(OC)c3)C(=O)Nc3c(C)cc(Br)cc32)ccc1O,inactive
6,COC(=O)C(CC(=O)Nc1cc(C)ccc1C)Nc1ccccc1OC (stereo unspecified),inactive
7,CC(C)CCc1noc(CN2CCN(c3ccc(Cl)cn3)CC2)n1,inactive
8,Cc1cc(OCCN2CCCC2)ccc1[N+](=O)[O-],inactive
9,CSc1ccc(S(=O)(=O)NCC(=O)OCC(=O)N(C)Cc2ccccc2)cc1[N+](=O)[O-],inactive
10,O=C(COC(=O)c1ccccc1C(=O)N1CCN(c2ccccc2)CC1)Nc1ccc(F)cc1,inactive
11,CCCCCCCCCC[n+]1cccc2c3ccccc3ccc21,inactive
12,Cc1nn(-c2cc(C(F)(F)F)ccc2Cl)c2nc(C(Cl)(Cl)Cl)[nH]c(=O)c12,inactive
13,Cc1cc2oc(C(=O)N(Cc3cccs3)C3CCS(=O)(=O)C3)cc(=O)c2cc1Cl (stereo unspecified),inactive
14,CN(C)CCCN(C(=O)CCc1ccccc1)c1nc2ccc(F)cc2s1,inactive
15,Cc1ccc(C(=O)O)cc1N=Cc1cc(Br)cc(Br)c1O,inactive
16,N=c1c2c3c(sc2ncn1Cc1ccccc1)CCCC3,inactive
17,Cn1c2ccccc2c(=O)c2c(=O)n(-c3ccccc3)c(-c3ccc(C(C)(C)C)cc3)nc21,inactive
18,CCCNc1nc2ccccc2n2c(C)nnc12,inactive
19,CC(C)NS(=O)(=O)c1ccc(NC(=O)C(C)Oc2ccc(C(=O)c3ccccc3)cc2)cc1 (stereo unspecified),inactive
20,O=C1C=CC(=O)N1CCNc1ncc(C(F)(F)F)cc1Cl,inactive

row,SMILES,outcome
1,CCN1CCN(c2ccc(S(=O)(=O)N3CCCCC3)cc2NC(=O)c2cccc(F)c2)CC1,inactive
2,CCn1c2ccc(F)cc2c2nnc(NN)nc21,inactive
3,CCCN1Cc2cccc(C(=O)N3CCN(c4cc(Cl)ccc4C)CC3)c2C1=O,inactive
4,Cc1ccc2c(c1)C1CN(C)CCC1N2C(=S)NC(=O)c1ccc(Br)cc1 (stereo unspecified),inactive
5,CCCCN(CC)CCCNC(=O)c1cc2cc3ccc(C)cc3nc2o1,inactive
6,COc1cc(NC(=O)CSc2ncnc3sc4c(c23)CCC(C)C4)c(C(=O)O)cc1OC (stereo unspecified),inactive
7,CN(CCCNC(=O)CCCOc1cc(=O)n(C)c2ccccc12)Cc1ccccc1,inactive
8,O=S(=O)(NCC1NCCc2ccccc21)c1ccccc1 (stereo unspecified),inactive
9,Cc1cc(C)c2c(=O)n(CC(=O)Nc3cccc(Cl)c3C)sc2n1,inactive
10,O=C(Nc1ccnn1C1CCN(Cc2cc3ccccc3[nH]2)CC1)C1CCOC1 (stereo unspecified),inactive
11,CC(Oc1ccc(Cl)cc1Cl)C(=O)N(C)c1ccccc1 (stereo unspecified),inactive
12,O=C(C1=C[C@H](c2ccc(C(F)(F)F)cc2)C[C@H](OCCCCO)O1)N1CCOCC1,inactive
13,O=C(O)CCCN1C(=O)/C(=C\c2ccc(-c3nc4ccccc4s3)o2)SC1=S,inactive
14,O=c1c2ccccc2nc(COc2ccccc2)n1/N=C/c1cc([N+](=O)[O-])ccc1O,inactive
15,O=C(CCN1CCN(Cc2ccccc2)CC1)Nc1cccc(Br)c1,inactive
16,O=C(NC1CCCC1)c1cc2ccccc2o1,inactive
17,Cc1cc(/C=N/NC(=O)c2cccc([N+](=O)[O-])c2)c(C)n1-c1ccc(Cl)cc1Cl,inactive
18,CCN(CC)c1ncnc2sc3c(c12)CCC3,inactive
19,CC(=O)c1nn(-c2cccc(Br)c2)cc1C(=O)c1cccc2ccccc12,inactive
